Assay outcomes as filed in PubChem BioAssay.
TEAD-YAP block – TEAD-YAP interaction inhibition | HEK-TIYL cells, TEAD-Gal4/YAP UAS-luciferase luminescence | actives 1.4% (n = 640,000) | inhibition, % at 9.12 µM; in the data active = inhibition above about 32%
FBW7 activator – activators of human E3 ligase FBW7; Q969H0; AlphaScreen FBW7–phospho-cyclin E peptide binding, activator screen; normalized activity (activation), % at 26.1 µM; actives 0.13% (n = 650,000); AID 1259310; in the data active = normalized activity above about 1.9%;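 note: purified mutant Fbw7 with reduced substrate affinity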
GPR151 ag – human GPR151 activation; Q8TDV0; PathHunter beta-arrestin GPR151 cells, luminescence; activation, % at 11.2 µM; actives 1% (n = 650,000); in the data active = activation above about 4.9%
MITF primary – human MITF inhibition, primary screen. O75030. AlphaScreen MITF homodimerization, bead proximity signal. inhibition, % at 2.6 µM. actives 0.91% (n = 650,000); in the data active = inhibition above about 50%
Target sequence (O75030 whole entry, looked up): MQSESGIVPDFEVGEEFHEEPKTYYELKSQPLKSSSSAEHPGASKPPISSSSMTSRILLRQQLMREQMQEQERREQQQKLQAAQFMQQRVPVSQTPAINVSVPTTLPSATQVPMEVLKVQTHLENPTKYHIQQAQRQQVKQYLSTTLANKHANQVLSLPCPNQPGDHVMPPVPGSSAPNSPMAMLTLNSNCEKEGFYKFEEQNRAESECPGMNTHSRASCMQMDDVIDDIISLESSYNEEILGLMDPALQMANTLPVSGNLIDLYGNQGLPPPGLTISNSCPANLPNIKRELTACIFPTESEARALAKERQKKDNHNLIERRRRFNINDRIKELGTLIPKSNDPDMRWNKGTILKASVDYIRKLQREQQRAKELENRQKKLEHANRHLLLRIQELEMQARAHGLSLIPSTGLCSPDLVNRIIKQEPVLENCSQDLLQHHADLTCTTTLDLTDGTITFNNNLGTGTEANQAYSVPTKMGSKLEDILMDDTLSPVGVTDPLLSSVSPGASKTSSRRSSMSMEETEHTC
GPR151 conf act – human GPR151 activation, confirmation screen; shares compounds with GPR151 ag; GPR151 PathHunter beta-arrestin cells, luminescence, 90 min; % of EA-reagent control over plate median; activation, % at 11.2 µM; 6,700 tested, under 10 active;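 active = mean percent activation across replicates above the confirmation screen cutoff of 4.91%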
GPR119 ag – activates human GPR119 in a GPR151 counter-screen; shares compounds with GPR151 ag; GPR119 PathHunter beta-arrestin cells, luminescence, 90 min; 0 = compound-well median, 100 = enzyme-acceptor control; activation, % at 11.2 µM; actives 0.3% (n = 6,700);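 active = mean percent activation in the counterscreen above 29.09%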;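 note: counterscreen on off-target GPR119 to flag nonselective hits from the GPR151 activator screen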
Hits are given with their value. Only some compounds are listed: those with a hit (about 3.4% of all), similar ones and a draw of the others.

What do the screens show for `C=CCOC(=O)N1CCC(C(=O)NC(c2ccccc2C)c2ncccc2C)CC1` (configuration not stated)?
TEAD-YAP block: inactive; FBW7 activator: inactive; GPR151 ag: inactive; MITF primary: inactive

Results for CCc1nc2ccc(-c3ccc4nc(CC)oc(=O)c4c3)cc2c(=O)o1 ?
TEAD-YAP block: inactive; FBW7 activator: inactive; GPR151 ag: 8.8; MITF primary: inactive; GPR151 conf act: inactive; GPR119 ag: inactive

What do the screens show for `O=C(N/N=C/c1cccc(Br)c1)C1CC(=O)N(c2ccccc2)C1` (configuration not stated)?
TEAD-YAP block: inactive; FBW7 activator: 2.8; GPR151 ag: 5.3; MITF primary: inactive; GPR151 conf act: inactive; GPR119 ag: inactive

How did C=CCNC(=O)C(C)N(c1ccccc1)S(C)(=O)=O (configuration not stated) do in these assays?
TEAD-YAP block: inactive; FBW7 activator: inactive; GPR151 ag: 8.2; MITF primary: inactive; GPR151 conf act: inactive; GPR119 ag: inactive

How did FC(F)(F)c1ccc(Cn2cnc3c(Nc4ccc(N5CCOCC5)cc4)nc(-c4ccccc4)nc32)cc1 do in these assays?
TEAD-YAP block: inactive; FBW7 activator: inactive; GPR151 ag: 5.2; MITF primary: inactive; GPR151 conf act: inactive; GPR119 ag: inactive

What do the screens show for `Cc1cc([N+](=O)[O-])ccc1N1C(=O)C2CC=C(Cl)CC2C1=O` (configuration not stated)?
TEAD-YAP block: inactive; FBW7 activator: inactive; GPR151 ag: 5.6; MITF primary: inactive; GPR151 conf act: inactive; GPR119 ag: inactive

What do the screens show for `Cc1ccc(/C=C2\C(=O)NC(=S)N(c3cccc(Cl)c3)C2=O)o1`?
TEAD-YAP block: inactive; FBW7 activator: inactive; GPR151 ag: inactive; MITF primary: inactive

What do the screens show for `CN(C)C(=O)C1C2NC(=S)NC1(C)Oc1ccccc12` (configuration not stated)?
TEAD-YAP block: inactive; FBW7 activator: inactive; GPR151 ag: inactive; MITF primary: inactive

What do the screens show for `Cc1nc(NC2=NCN(Cc3ccccc3Cl)CN2)nc2ccccc12`?
TEAD-YAP block: inactive; FBW7 activator: inactive; GPR151 ag: inactive; MITF primary: inactive

How did O=C(Nc1cccc(-c2nc3ccccc3s2)c1)c1ccc(N2C(=O)CCC2=O)cc1 do in these assays?
TEAD-YAP block: inactive; FBW7 activator: inactive; GPR151 ag: 7.4; MITF primary: inactive; GPR151 conf act: inactive; GPR119 ag: inactive

What do the screens show for `Cn1c(N)c(S(=O)(=O)N2CCN(c3ccccc3Cl)CC2)c(=O)n(C)c1=O`?
TEAD-YAP block: inactive; FBW7 activator: inactive; GPR151 ag: 26.1; MITF primary: inactive; GPR151 conf act: inactive; GPR119 ag: inactive

What do the screens show for `Cc1cc(NC(=O)CSc2nc3ccccc3c(=O)n2CCC(=O)N2CCN(c3ccccc3)CC2)n[nH]1`?
TEAD-YAP block: inactive; FBW7 activator: inactive; GPR151 ag: inactive; MITF primary: inactive

How did COC(=O)c1cccc(NC(=O)COC(=O)c2cc3ccccc3o2)c1 do in these assays?
TEAD-YAP block: inactive; FBW7 activator: inactive; GPR151 ag: inactive; MITF primary: inactive

How did O=C(NCc1nnc2n1CCN(C/C(Cl)=C/c1ccccc1)CC2)c1cccc(F)c1 do in these assays?
TEAD-YAP block: inactive; FBW7 activator: inactive; GPR151 ag: 9.2; MITF primary: inactive; GPR151 conf act: inactive; GPR119 ag: inactive

How did CCOCCCNC(=O)C(NC(=O)C1CCC(=O)N1)c1ccccc1 (configuration not stated) do in these assays?
TEAD-YAP block: inactive; FBW7 activator: inactive; GPR151 ag: 5.6; MITF primary: inactive; GPR151 conf act: inactive; GPR119 ag: inactive

How did CCOC(=O)c1cnc2cc(C)nn2c1N do in these assays?
TEAD-YAP block: inactive; FBW7 activator: inactive; GPR151 ag: 9.4; MITF primary: inactive; GPR151 conf act: inactive; GPR119 ag: inactive

What do the screens show for `O=[N+]([O-])c1cc(CN2CCN(c3cccc(C(F)(F)F)c3)CC2)c(O)c2ncccc12`?
TEAD-YAP block: inactive; FBW7 activator: inactive; GPR151 ag: inactive; MITF primary: inactive

What do the screens show for `COC(=O)c1cc(S(=O)(=O)NCCc2ccccc2)c[nH]1`?
TEAD-YAP block: inactive; FBW7 activator: inactive; GPR151 ag: inactive; MITF primary: inactive

What do the screens show for `O=C(CNC(=O)Cc1ccccc1)NCC(=O)OCc1ccccc1`?
TEAD-YAP block: inactive; FBW7 activator: inactive; GPR151 ag: inactive; MITF primary: inactive

How did CCOc1ccc(OCC)c(NC(=O)CN2CCN(C(C)=O)CC2)c1 do in these assays?
TEAD-YAP block: inactive; FBW7 activator: inactive; GPR151 ag: 6.8; MITF primary: inactive; GPR151 conf act: inactive; GPR119 ag: inactive

What do the screens show for `Cc1c(C(=O)NC2CC(C)(C)NC(C)(C)C2)cccc1[N+](=O)[O-]`?
TEAD-YAP block: inactive; FBW7 activator: inactive; GPR151 ag: inactive; MITF primary: inactive

What do the screens show for `O=C(NC(Cc1ccccc1)C(=O)O)/C(=C\c1ccc2c(c1)OCO2)NC(=O)c1ccco1` (configuration not stated)?
TEAD-YAP block: inactive; FBW7 activator: inactive; GPR151 ag: inactive; MITF primary: inactive

What do the screens show for `CCOC(=O)Cn1nnnc1CN(Cc1ccccc1)Cc1cc2cc(C)ccc2[nH]c1=O`?
TEAD-YAP block: inactive; FBW7 activator: inactive; GPR151 ag: 6.4; MITF primary: inactive; GPR151 conf act: inactive; GPR119 ag: inactive

What do the screens show for `C/C(=N\Nc1ccccn1)c1ccc(-n2ccnc2)cc1`?
TEAD-YAP block: inactive; FBW7 activator: inactive; GPR151 ag: inactive; MITF primary: inactive

Results for CCOC(=O)c1sc2nc(N)c(C#N)c(-c3ccc(Cl)cc3)c2c1N ?
TEAD-YAP block: inactive; FBW7 activator: inactive; GPR151 ag: 6.6; MITF primary: inactive; GPR151 conf act: inactive; GPR119 ag: inactive

What do the screens show for `O=C(O)c1nn2c(c1Br)NC(c1ccccc1)CC2C(F)(F)F` (configuration not stated)?
TEAD-YAP block: inactive; FBW7 activator: inactive; GPR151 ag: 7.2; MITF primary: inactive; GPR151 conf act: inactive; GPR119 ag: inactive

How did O=C(O)CCC/C=C\C[C@@H]1[C@@H](/C=C/[C@@H](O)C2Cc3ccccc3C2)[C@@H](F)C[C@@H]1O do in these assays?
GPR151 ag: 5.0; MITF primary: inactive; GPR151 conf act: inactive; GPR119 ag: inactive

What do the screens show for `CC(Oc1ccc(Br)cc1)C(=O)O/N=C(\N)c1cccc([N+](=O)[O-])c1` (configuration not stated)?
TEAD-YAP block: inactive; FBW7 activator: inactive; GPR151 ag: 5.7; MITF primary: inactive; GPR151 conf act: inactive; GPR119 ag: inactive

Results for CCOC1OC(=O)C(Cl)=C1Nc1cccc(C)c1 (configuration not stated) ?
TEAD-YAP block: inactive; FBW7 activator: inactive; GPR151 ag: 5.0; MITF primary: inactive; GPR151 conf act: inactive; GPR119 ag: inactive

Results for Fc1cccc2c1NC(c1ccc(Br)cc1)C1CC=CC21 (configuration not stated) ?
TEAD-YAP block: inactive; FBW7 activator: inactive; GPR151 ag: inactive; MITF primary: inactive

What do the screens show for `COc1cc(/C=C2\SC(=Nc3ccccc3)NC2=O)ccc1O`?
TEAD-YAP block: inactive; FBW7 activator: inactive; GPR151 ag: inactive; MITF primary: inactive
